Experiment in all cases: NCI-60 one-dose screen, 48 h (100 = growth as untreated, 0 = no growth, -100 = all killed)
Settings in all cases: 10 µM unless noted

The subject of assay [1] is DU-145 prostate.
The subject of assay [2] is K-562 leukemia.
For assay [3], the system named is MALME-3M melanoma.
The subject of assay [4] is MDA-MB-231 breast.
The subject of assay [5] is RXF 393 renal.
Assay [6] concerns SF-268 CNS.
For assay [7], the system named is SF-295 CNS.
The subject of assay [8] is SF-539 CNS.
Assay [9] relates to UACC-257 melanoma.
Assay [10] has as its system M14 melanoma.

About 83,000 compounds went through this panel and 20% of them were active in at least one assay; those are over-represented in the sample as a whole.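 Cells were grown in 96-well plates and exposed to the test compound at a single concentration for 48 hours; results are reported as percent growth, with values below 10 considered active.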 Unmarked numbers belong to inactive results. The source made the active and inactive calls.

Consider `CCOC(=O)[C@@H](C)C[C@H](Cc1ccccc1)NC(=O)c1csc([C@@H](C[C@H](C(C)C)N(C)C(=O)[C@@H](NC(=O)[C@H]2C[C@H](O[Si](C)(C)C(C)(C)C)CCN2C)C(C)C)OC(C)=O)n1`, for which the growth is -21.4% [9.25 µM] (active) in assay [1]; 3.46% [9.25 µM] (active) in assay [2]; 18.1% [9.25 µM] in assay [3]; -34.7% [9.25 µM] (active) in assay [4]; -10.3% [9.25 µM] (active) in assay [5]; 4.82% [9.25 µM] (active) in assay [6]. In addition, the growth in assay [7] was -15.6% [9.25 µM] (active); in assay [8], -49.7% [9.25 µM] (active); in assay [9] it was 21.3% [9.25 µM]; in [10], -42.2% [9.25 µM] (active).

Regarding `COc1ccc2nc(-c3ccc(-c4noc(-c5cc(OC)c(OC)c(OC)c5)n4)cc3)[nH]c2c1`, the growth is 57.4% in [1]; 14.7% in assay [2]; -33% (active) in [3]; 41.4% in assay [4]; 58.2% in assay [5]; 50.5% in assay [6]. The growth in [7] was 83.3%; in [8] it was -24.4% (active); in assay [9], 102%; in assay [10], 63%.

`CN1CCN(c2ccc(NC3=C(Cl)C(=O)c4ncccc4C3=O)cc2C(F)(F)F)CC1`: the growth is 96.6% in assay [1]; 3.72% (active) in assay [2]; -92.1% (active) in [3]; 4.49% (active) in [4]; -71.4% (active) in [5]; 87.7% in assay [6]. Also, the growth is 106% in [7], 104% in assay [8], -56.8% (active) in assay [9] and 39.8% in [10].

Turning to `CCC(CC)NCC(C)(C)O`, the growth in assay [1] was 106%; in assay [2] it was 102%; in assay [3], 113%; in [4], 102%; in assay [5] it was 117%; in assay [6], 109%. The growth in [7] was 103%; in assay [8] it was 111%; in assay [9] it was 106%; in [10] it was 97%.

With `O=C(c1ccccc1)N1N=C(c2ccc(-n3ccc(C(F)(F)F)n3)c(F)c2)CC1c1ccc[nH]1` (stereo not given), the growth was 111% in assay [1]; 96.5% in assay [2]; 101% in assay [3]; 99.5% in [4]; 112% in assay [5]; 104% in assay [6]. In addition, the growth in [7] is 105%; in [8] it was 109%; in assay [9], 95.6%; in assay [10], 107%.

For `C#CCNC(=O)[C@]1(C)CC[C@]2(C)CC[C@@H]3C(=CC[C@H]4[C@@]3(C)CC[C@H]3C(C)(C)C(=O)CC[C@]43C)[C@@H]2C1`, the growth in assay [1] is 98.8%; in assay [2], 63.7%; in assay [3], 114%; in assay [4], 98%; in assay [5], 116%; in [6] it was 95.7%. In addition, the growth was 107% in [7], 102% in assay [8], 98.7% in [9] and 95.8% in [10].

In the case of `CNCCn1c(=O)c2cc(OC)c(OC)cc2c2ccc3cc4c(cc3c21)OCO4`, the growth in [1] was 5.52% (active); in assay [2], 2.28% (active); in [3], -85.3% (active); in assay [4], 0.962% (active); in [5], -76.1% (active); in assay [6], 11.9%. For the same molecule, the growth in assay [7] was 6.74% (active); in [8], -30.4% (active); in [9] it was -76.3% (active); in assay [10], -50.5% (active).

Take `CCN(CC)CCOc1ccc(NC(=O)C(C(C)C)N2C(=O)/C(=C/c3ccc(Br)cc3)SC2=S)cc1` (stereo not given): the growth in assay [1] was 73%; in [2], -64.8% (active); in [3] it was -34.4% (active); in [4], 50.7%; in assay [5], 71.6%; in assay [6], 76.6%. Moreover, the growth is 101% in assay [7], 88.2% in assay [8], 93.5% in assay [9] and 75.8% in assay [10].

Regarding `O=C(Nc1ccc(Cl)cc1)c1cc(NCc2cc(O)ccc2O)ccc1O`, the growth is 100% in assay [1]; 41.9% in assay [2]; 80.2% in assay [3]; 69.1% in assay [4]; 67.1% in assay [5]; 77.2% in assay [6]. Also, the growth in assay [7] was 116%; in [8] it was 43.5%; in assay [9], 77.3%; in assay [10] it was 102%.

For the molecule `Cn1ccnc1C(=O)/C=C/c1ccc(CC(=O)Nc2ccc(F)cc2)cc1`, the growth in [1] was -15.6% (active); in assay [2] it was 5.72% (active); in assay [3], 90.4%; in assay [4] it was 30.1%; in assay [5], 35.6%; in [6], 10%. In addition, the growth in assay [7] was 37.1%; in assay [8] it was 2.33% (active); in assay [9], 85.3%; in assay [10], 81.1%.

Regarding `Nc1c(C(=O)Nc2cccc3cnccc23)sc2nc3c(cc12)CN(Cc1ccccc1)CC3`, the growth was 109% in [1]; 96.5% in [2]; 101% in assay [3]; 89.1% in [4]; 103% in assay [5]; 103% in assay [6]. Besides, the growth in [7] was 106%; in assay [8], 107%; in [9] it was 124%; in [10] it was 102%.

Consider `C=C(C)[C@@H]1CC[C@]2(CN)CC[C@]3(C)[C@H](CC[C@@H]4[C@@]5(C)CCCNC(C)(C)[C@@H]5CC[C@]43C)[C@@H]12`, for which the growth is -53.5% (active) in assay [1]; -56.1% (active) in assay [2]; -70.5% (active) in [3]; -79.7% (active) in assay [4]; -87.4% (active) in [5]; 22.9% in assay [6]. Besides, the growth in assay [7] was -59.6% (active); in assay [8] it was -31.8% (active); in assay [9], 46.3%; in [10], -77.7% (active).

`COc1cc(/C=N/NC(=O)c2cnn3c2NC(c2ccccc2)C3)ccc1Oc1ccccc1` (stereo not given): the growth in assay [1] is 30.2%; in assay [2] it was 16.8%; in assay [3], 27.4%; in assay [4], 44.3%; in [5], 29.3%; in [6], 45.2%. The growth is 0.968% (active) in assay [7], 9.71% (active) in assay [8], 41.6% in assay [9] and 18.2% in assay [10].
